# High-throughput results: PubChem BioAssay, several laboratories
# In the library only some 2.8% were active in any assay of this set; here they are far more common.
# Furin inhibitor: blocks human furin protease activity; purified furin, fluorogenic substrate cleavage; inhibition, % at 20 µM or 30 µM; 0.061% of 220,000 active; in the data active = inhibition above about 25%
# p47phox inh: inhibitors of human p47phox binding. P14598. p47phox/p22phox peptide binding, fluorescence polarization, 2 h. inhibition, % at 24.7 µM. 0.53% of 220,000 active;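 active = inhibition above about 30%, limit read from the data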;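 note: 0% = p47phox with labelled peptide and 100% = labelled peptide alone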
# EP2 modulator: modulators of human EP2 prostaglandin E2 receptor. P43116. EP2-expressing cells, cAMP HTRF FRET, PGE2 co-stimulation. induction, % at 25 µM. 0.83% of 260,000 active. AID 940;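 active = compounds whose cAMP rise, as percent of the full-agonist control response, exceeds 60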;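 note: rat C6 glioma line stably carrying human EP2 under a CMV promoter; the protocol text gives 20 µM as final concentration; 100% = response of wells given 1 µM PGE2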
# Target sequence (P43116 whole entry, looked up): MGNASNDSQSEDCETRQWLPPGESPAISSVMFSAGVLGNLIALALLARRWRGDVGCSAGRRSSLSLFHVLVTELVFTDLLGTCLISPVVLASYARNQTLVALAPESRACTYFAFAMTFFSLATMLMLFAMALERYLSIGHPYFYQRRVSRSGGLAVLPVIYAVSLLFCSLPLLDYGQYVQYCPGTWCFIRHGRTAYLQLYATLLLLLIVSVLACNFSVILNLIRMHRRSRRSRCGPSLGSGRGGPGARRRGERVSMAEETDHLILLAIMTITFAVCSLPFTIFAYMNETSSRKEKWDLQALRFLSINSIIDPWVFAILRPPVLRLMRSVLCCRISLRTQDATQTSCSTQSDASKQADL
# HSV replic up: HSV replication enhancement; HSV replication augmentation in cells, fold increase; maximum fold increase; 0.005% of 220,000 active; in the data active = maximum fold increase above about 1.5; inconclusive = no clear call, values can overlap the other calls; tested in PC3 cells
# Wee1 stabilizer: inhibitors of human Wee1 degradation; reporter increase, % at 5 µM; P30291; HeLa Luc-Wee1K328M stability, luciferase luminescence; 100% = proteasome inhibitor MG132 effect; 1.2% of 220,000 active;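 active = activation above the mean of all tested compounds plus 3 SD, set per screening run, cut at about 8.8% in these data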;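 note: cells exposed to compound for 20 h before luminescence read; 0% = DMSO alone and 100% = MG132 at 30 µM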
# EP2 antag: inhibitors of human EP2 prostaglandin E2 receptor; P43116; C6 glioma cells expressing human EP2, cAMP TR-FRET; cells stimulated with saturating PGE2; inhibition, % at 25 µM; 0.52% of 260,000 active; AID 1422;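 active = percent inhibition above 40 after rounding to a whole number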;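 note: rat C6 glioma host cells with rolipram phosphodiesterase inhibitor present; the protocol text gives 20 µM as final concentration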
# * marks the source's active call; other numbers are inactive results; i = inactive; ? = inconclusive; / = not tested or not shown; ! = a repeat was not active.
SMILES,Furin inhibitor,p47phox inh,EP2 modulator,HSV replic up,Wee1 stabilizer,EP2 antag
O=[N+]([O-])c1ccc2c(c1)C(O)n1nc(-c3ccc(Cl)cc3Cl)nc1S2 (centres undefined),0.9,-5.9,18.5,i,12.8*,11.5
CC(C)(C)NC(=O)C12CCC(C)(c3nc4ccccc4nc31)C2(C)C (centres undefined),-8.7,-3.0,64.5*,i,1.5,4.3
O=C(c1nccs1)C1CCN(C(=O)c2ccc3c(c2)OCCO3)CC1,/,/,-38.7,/,/,/
N#Cc1ccc(N=c2ssnc2Cl)cc1,4.0,21.2,-29.4,i,3.6,146.6*
COc1ccc(CN2CCc3c(nc(N4CCCC(C)C4)[nH]c3=O)C2)cc1 (centres undefined),/,/,-50.0,/,/,6.8
Cc1nn(CC(=O)Nc2ccc3c(c2)OCO3)c(=O)c2ccccc12,/,/,20.8,/,/,11.8
N#CC1=C(N)SC(N)=C(C#N)C1c1ccc(C(F)(F)F)cc1,-15.6,-29.6,13.1,?,-1.0,49.3*
CCCNC(=S)N(Cc1cc2c(C)cc(C)cc2[nH]c1=O)C1CCCCC1,/,/,60.7*,/,/,5.5
COc1ccc(C2C(C(=O)OC(C)C)=C(C)NC3=C2C(=O)CC(C)(C)C3)cc1 (centres undefined),/,/,5.5,/,/,7.0
CCN(CC)CCNC(=O)c1ccccn1,-17.0,-6.1,11.8,i,16.1*,12.8
CCN(CC)S(=O)(=O)c1ccc(OC)c(NC(=O)COc2ccc3c(C)cc(=O)oc3c2)c1,-16.6,-3.6,9.6,i,-1.6,66.5*
CC1CCCN(CCCOc2ccccc2-c2ccccc2)C1 (centres undefined),-31.7,31.0*,8.4,i,3.5,7.6
N#CC1=C(N)SC(N)=C(C#N)C1c1ccc([N+](=O)[O-])cc1,-20.8,-14.9,-86.1,i,10.4*,7.8
O=c1c2ccccc2nc2c3ccccc3c(NCCN3CCOCC3)nn12,-20.1,-12.8,-0.5,i,1.4,7.8
Cc1ccc(S(=O)(=O)N(C)C)cc1-n1c(SCC(=O)Nc2ccc(F)cc2Cl)nc2ccccc2c1=O,-18.7,-21.8,-1.1,i,8.9*,2.2
Cc1ccc(C)c(OCc2nnc(NC(=O)c3ccc4c(c3)OCO4)s2)c1,-23.6,-17.4,36.1,i,10.7*,12.1
C=C(C)CSc1nc2c(c(=O)n(C)c(=O)n2C)n1Cc1ccccc1,/,/,50.0,/,/,8.3
O=C(CN1C(=O)c2cccc3cccc1c23)Nc1ccccc1C(=O)NC1CCCCC1,/,/,76.1*,/,/,10.3
O=C(COC(=O)c1ccccn1)Nc1cccc(Cl)c1,-16.8,35.9*,4.0,i,-3.2,6.9
Cc1ccc(S(=O)(=O)N2CCC(C(=O)Nc3cnccn3)CC2)cc1,/,/,5.5,/,/,5.0
Cc1ccc(C(C2=C(O)CC(C)(C)CC2=O)C2C(=O)CC(C)(C)CC2=O)s1 (centres undefined),-19.7,-5.7,-8.4,i,-2.1,30.4
Cc1onc(-c2c(Cl)cccc2Cl)c1C(=O)N1CCN(c2ncccn2)CC1,-3.8,54.9*,-1.5,i,-3.8,13.5
CCOC(=O)c1c(NC(=S)Nc2ccccc2)sc2c1CCCCC2,-18.4,-8.7,19.0,i,-1.0,52.4*
COc1cccc(Nc2nc(NCC3CCCO3)c3ccccc3n2)c1 (centres undefined),-19.8,-26.1,-53.8,i,0.4,52.5*
C=C(C)Cn1c(SCc2ccc(Cl)cc2)nc2c1c(=O)[nH]c(=O)n2C,/,/,70.8*,/,/,11.9
SMILES,Furin inhibitor,p47phox inh,EP2 modulator,HSV replic up,Wee1 stabilizer,EP2 antag
O=C1NCCCC2c3cc(O)c4ccccc4c3OC12N1CCCCC1 (centres undefined),-17.5,30.0*,-3.3,/,-2.7,24.8
CO[C@H]1C=CO[C@@]2(C)Oc3c(C)c(O)c4c(O)c(c(C=NN5CCN(C)CC5)c(O)c4c3C2=O)NC(=O)C(C)=CC=C[C@H](C)[C@H](O)[C@@H](C)[C@@H](O)[C@@H](C)[C@H](OC(C)=O)[C@@H]1C,10.7,-17.0,5.4,i,-0.2,12.5
COCCNC(=O)[C@H](C)[C@H]1C[C@]1(C)[C@H](NC(=O)OCc1ccccc1)c1ccccc1,-4.2,-1.2,4.2,i,9.1*,3.4
CCC(=O)Nc1nnc(-c2ccc(Cl)s2)o1,-1.0,-0.2,12.8,i,9.3*,8.4
CCOC(=O)Cn1cnc2scc(-c3ccc(Cl)cc3)c2c1=O,/,/,-11.4,/,/,8.6
O=C(NCCN1CCNCC1)C(=O)Nc1ccc(I)cc1,/,/,-45.3,/,/,9.8
CC(C)CN=Cc1c(O)c([N+](=O)[O-])cc2oc3c(c12)CCCC3,-10.9,-86.5,46.1,?,2.4,36.1
COCCNC(=O)c1ccccc1NC(=O)COc1ccccc1,-22.5,-5.7,-3.2,i,-0.3,6.2
O=C(O)CN1C(=O)NC2(CCOc3ccccc32)C1=O (centres undefined),-7.2,-7.0,1.0,i,9.8*,5.5
COC(=O)CSc1nnc(CNS(=O)(=O)c2ccc(C)cc2)n1C,-31.6,-4.8,6.1,i,-2.4,7.7
Cc1ccc(CN=C2Nc3ccccc3CS2)cc1,-9.5,-11.6,-5.7,i,-0.9,3.8
C=C(C)Cn1c(SCc2ccccc2)nc2c1c(=O)[nH]c(=O)n2C,/,/,55.5,/,/,34.2
COC(=O)C1C2C=CC3(CN(CCc4ccccc4)C(=O)C13)O2 (centres undefined),-15.1,2.9,-9.6,i,4.1,51.0*!
CN(c1ccc(C(=O)N2CCOCC2)cc1)S(C)(=O)=O,-17.6,0.1,-8.0,i,-1.9,146.3*
CCN1CCN(Cc2ccc(NC(=O)c3ccc(C)c(NC(=O)c4ccc5n[nH]nc5c4)c3)cc2C(F)(F)F)CC1,-18.8,-9.4,-14.3,i,/,9.7
Cc1nc2cc(-c3cccc(Cl)c3)nn2c(N(C)CCO)c1C,/,/,-34.1,/,/,7.1
O=C(Nc1ccc(N2CCCCC2)cc1)c1ccccc1Cl,/,/,-46.1,/,/,10.9
CCSc1nc2c(c(=O)n1Cc1ccccc1)SC(C)C2 (centres undefined),-1.1,6.3,61.7*,i,2.9,9.1
Cc1cccc(NC(=O)Cn2nnc3ccccc32)c1,-15.8,-8.8,-35.0,i,8.1,4.0
COc1ccc(OC)c(-c2csc(N(CC3CCCO3)C(=O)c3ccc(C(C)(C)C)cc3)n2)c1 (centres undefined),/,/,48.6,/,/,7.4
Cc1cc(C)cc(NC(=O)Nc2ccc3c(c2)N(C)C(=O)CS3)c1,-37.1,-13.9,-70.2,i,-2.2,43.3*
N#CC(C(=O)NC1CCCCC1)=C1CCCCCC1,-18.5,-0.3,-35.2,i,-3.6,7.4
CC(=O)Nc1ccc(S(=O)(=O)N2CCC(c3[nH]ncc3-c3cc(C)no3)CC2)cc1,/,/,-54.1,/,/,/
COc1ccc(CNC(=O)Cn2nc3c4ccccc4ncn3c2=O)cc1,/,/,-40.1,/,/,4.1
Cc1ccc(NC(=S)N(Cc2cc3ccc(C)c(C)c3[nH]c2=O)C2CCCCC2)cc1,/,/,2.7,/,/,4.3
CC(O)CN(Cc1ccc2c(c1)OCO2)Cc1cn[nH]c1-c1ccc(Cl)cc1 (centres undefined),/,/,60.5,/,/,2.5
CCCSc1nc2c(c(=O)[nH]c(=O)n2C)n1C,-7.9,-1.4,14.6,i,1.1,7.9
N=C1C(c2ccccc2)=C(O)CN1c1cccc(S(N)(=O)=O)c1,-8.9,-23.3,19.3,i,2.9,1.2
